In PubChem BioAssay (NCATS):
Inconclusive results are not listed. The source made the active and inactive calls. The call rests on the fitted dose curve; in most records, active means well fitted curve in the direction sought with a large enough effect; inconclusive means small, poorly fitted or top-dose-only effect, or another doubt; inactive means no such curve, though single readings can be large; an effect the other way counts as inactive or inconclusive.

Assays:
[1] = Quantitative High-Throughput drug screen in 47 multiple myeloma cell lines against the NCATS MIPE library collection: KMS20_JCRB cell viability assay (AID 1918973); further: nearly all actives have a fitted effect of over 45% in size; further: potency means the concentration at half of the fitted maximal effect
Method in brief: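 We plated 500 myeloma cells per well, pinned in MIPE 4.0 compounds, and incubated for 48 hours at 37C. ATP was then quantified with CellTiter-Glo, with DMSO and media-only wells defining 100% and 0%.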

[2] = Quantitative High-Throughput drug screen in 47 multiple myeloma cell lines against the NCATS MIPE library collection: NCIH929_DSMZ cell viability assay (AID 1918978); further: nearly all actives have a fitted effect of over 35% in size; further: potency means the concentration at half of the fitted maximal effect
Method in brief: (§1)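 Inhibition of viability over 48 h was scored by ATP content (CellTiter-Glo) in 500-cell wells. Zero and full viability were defined by media-only and DMSO-only wells.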

[3] = Quantitative High-Throughput drug screen in 47 multiple myeloma cell lines against the NCATS MIPE library collection: MM1R_ATCC cell viability assay (AID 1918981); further: nearly all actives have a fitted effect of over 35% in size; further: potency means the concentration at half of the fitted maximal effect
Method in brief: as §1

[4] = Quantitative High-Throughput drug screen in 47 multiple myeloma cell lines against the NCATS MIPE library collection: KMS28PE_JCRB cell viability assay (AID 1918983); further: nearly all actives have a fitted effect of over 35% in size; further: potency means the concentration at half of the fitted maximal effect
Method in brief: as §1

[5] = Quantitative High-Throughput drug screen in 47 multiple myeloma cell lines against the NCATS MIPE library collection: L363_DSMZ cell viability assay (AID 1918984); further: nearly all actives have a fitted effect of over 40% in size; further: potency means the concentration at half of the fitted maximal effect
Method in brief: as §1

[6] = Quantitative High-Throughput drug screen in 47 multiple myeloma cell lines against the NCATS MIPE library collection: KMS34_JCRB cell viability assay (AID 1918985); further: nearly all actives have a fitted effect of over 40% in size; further: potency means the concentration at half of the fitted maximal effect
Method in brief: as §1

[7] = Quantitative High-Throughput drug screen in 47 multiple myeloma cell lines against the NCATS MIPE library collection: OCIMY5_PLB cell viability assay (AID 1918988); further: nearly all actives have a fitted effect of over 65% in size; further: potency means the concentration at half of the fitted maximal effect
Method in brief: as §1

[8] = Quantitative High-Throughput drug screen in 47 multiple myeloma cell lines against the NCATS MIPE library collection: OPM1_PLB cell viability assay (AID 1918989); further: nearly all actives have a fitted effect of over 40% in size; further: potency means the concentration at half of the fitted maximal effect
Method in brief: as §1

[9] = Quantitative High-Throughput drug screen in 47 multiple myeloma cell lines against the NCATS MIPE library collection: MOLP8_DSMZ cell viability assay (AID 1918977); further: nearly all actives have a fitted effect of over 45% in size
Method in brief: as §1

[10] = Quantitative High-Throughput drug screen in 47 multiple myeloma cell lines against the NCATS MIPE library collection: OCIMY1_PLB cell viability assay (AID 1918979); further: series mostly up to about 46 µM; nearly all actives have a fitted effect of over 35% in size
Method in brief: as §1

[11] = Quantitative High-Throughput drug screen in 47 multiple myeloma cell lines against the NCATS MIPE library collection: LP1_DSMZ cell viability assay (AID 1918982); further: nearly all actives have a fitted effect of over 35% in size
Method in brief: as §1

[12] = Quantitative High-Throughput drug screen in 47 multiple myeloma cell lines against the NCATS MIPE library collection: SKMM1_PLB cell viability assay (AID 1919863); settings: SKMM1 myeloma viability, CellTiter-Glo ATP, 48 h; viability: hits give low values; further: nearly all actives have a fitted effect of over 35% in size; further: potency means the concentration at half of the fitted maximal effect; on viability: series mostly up to about 46 µM
Method in brief: as §1

[13] = Quantitative High-Throughput drug screen in 47 multiple myeloma cell lines against the NCATS MIPE library collection: XG6_PLB cell viability assay (AID 1919865); further: nearly all actives have a fitted effect of over 40% in size; further: potency means the concentration at half of the fitted maximal effect
Method in brief: as §1

[14] = Quantitative High-Throughput drug screen in 47 multiple myeloma cell lines against the NCATS MIPE library collection: MM1S_ATCC cell viability assay (AID 1918980); further: nearly all actives have a fitted effect of over 45% in size; further: potency means the concentration at half of the fitted maximal effect
Method in brief: as §1

[15] = Quantitative High-Throughput drug screen in 47 multiple myeloma cell lines against the NCATS MIPE library collection: U266_ATCC cell viability assay (AID 1919864); further: nearly all actives have a fitted effect of over 35% in size; further: potency means the concentration at half of the fitted maximal effect
Method in brief: as §1

[16] = Quantitative High-Throughput drug screen in 47 multiple myeloma cell lines against the NCATS MIPE library collection: KMS26_JCRB cell viability assay (AID 1918975); further: nearly all actives have a fitted effect of over 45% in size; further: potency means the concentration at half of the fitted maximal effect
Method in brief: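 Myeloma cell lines, 500 cells per well, exposed to MIPE 4.0 library compounds for 48 h at 37C, 5% CO2. Viability from ATP by CellTiter-Glo luminescence; normalised to DMSO (100%) and media-only (0%) wells.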

[17] = Quantitative High-Throughput drug screen in 47 multiple myeloma cell lines against the NCATS MIPE library collection: MMM1_PLB cell viability assay (AID 1918976)
Method in brief: as §1

CC(=O)N1CCN(c2ccc(OC[C@H]3CO[C@](Cn4ccnc4)(c4ccc(Cl)cc4Cl)O3)cc2)CC1
active: Potency [1] 7.43 µM | Potency [2] 9.35 µM | Potency [3] 11.8 µM | Potency [4] 6.62 µM | Potency [6] 13.2 µM | Potency [7] 18.7 µM | Potency [8] 16.6 µM
inactive: Potency [5]

C=C(c1ccc(C(=O)O)cc1)c1cc2c(cc1C)C(C)(C)CCC2(C)C
inactive: Potency [9] | Potency [10] | Potency [3] | Potency [11] | Potency [4] | Potency [6]

CCOc1cc(CC(=O)N[C@@H](CC(C)C)c2ccccc2N2CCCCC2)ccc1C(=O)O
active: Potency [1] 0.59 µM
inactive: Potency [2] | Potency [10] | Potency [11] | Potency [4] | Potency [6] | viability [12] 138% | Potency [13]

CN(C)C(=O)COC(=O)Cc1ccc(OC(=O)c2ccc(N=C(N)N)cc2)cc1
inactive: Potency [9] | Potency [10] | Potency [11] | Potency [4] | viability [12] 150%
active: Potency [14] 11.8 µM | Potency [5] 5.26 µM | Potency [8] 0.418 µM | Potency [15] 26.4 µM | Potency [13] 5.26 µM

CC(C)[N+]1(C)[C@@H]2CC[C@H]1CC(OC(=O)C(CO)c1ccccc1)C2 (some centres undefined)
active: Potency [5] 14.8 µM
inactive: Potency [16] | Potency [9] | Potency [10] | Potency [14] | Potency [3] | Potency [11] | Potency [4] | Potency [6] | viability [12] 150% | Potency [13]

OC(CN1CCN(c2cccc(Cl)c2)CC1)C(c1ccccc1)c1ccccc1 (centres undefined)
active: Potency [14] 5.26 µM
inactive: Potency [9] | Potency [2] | Potency [5]

Clc1ccc(C(Cn2ccnc2)OCc2ccsc2Cl)c(Cl)c1 (centres undefined)
inactive: Potency [16] | Potency [6]
active: Potency [12] 13.2 µM | Potency [13] 20.9 µM

CN(C)C(=O)[C@H](O)[C@H](Cc1ccccc1)NC(=O)c1cc2cc(Cl)ccc2[nH]1
active: Potency [1] 7.43 µM | Potency [16] 20.9 µM | Potency [2] 1.32 µM | Potency [14] 18.7 µM | Potency [3] 13.2 µM | Potency [5] 2.64 µM | Potency [6] 0.935 µM | Potency [8] 6.62 µM

CCOC(=O)C1=C[C@@H](OC(CC)CC)[C@H](NC(C)=O)[C@@H](N)C1
inactive: Potency [1] | Potency [16] | Potency [9] | Potency [2] | Potency [10] | Potency [3] | Potency [11] | Potency [4] | Potency [6] | Potency [8] | viability [12] 108% | Potency [13]

O=C(NCCO[N+](=O)[O-])c1cccnc1
active: Potency [14] 4.69 µM
inactive: Potency [2] | Potency [10] | Potency [11] | Potency [4] | Potency [6] | Potency [8]

O=C(O)CCNC(=O)c1ccc(N=Nc2ccc(O)c(C(=O)O)c2)cc1
active: Potency [14] 8.33 µM | Potency [15] 13.2 µM
inactive: Potency [2] | Potency [10] | Potency [3] | Potency [11] | Potency [4] | Potency [6] | Potency [8] | Potency [13]

C[C@@H](c1ncncc1F)[C@](O)(Cn1cncn1)c1ccc(F)cc1F
inactive: Potency [16] | Potency [9] | Potency [10] | Potency [14] | Potency [3] | Potency [11] | Potency [4] | Potency [6]

Oc1ccc(-c2nc(-c3ccc(F)cc3)c(-c3ccncc3)[nH]2)cc1
active: Potency [14] 16.6 µM | Potency [8] 20.9 µM

C[C@]12CCC(=O)C=C1CC[C@@H]1[C@H]2[C@@H](O)C[C@@]2(C)[C@H]1CC[C@]2(O)C(=O)CO
inactive: Potency [9] | Potency [10] | Potency [11] | Potency [4] | Potency [5] | Potency [7] | Potency [8] | viability [12] 138%

Cn1c(NCCN(CCO)CCCc2ccc([N+](=O)[O-])cc2)cc(=O)n(C)c1=O
active: Potency [14] 23.5 µM | Potency [13] 20.9 µM
inactive: Potency [16] | Potency [10] | Potency [6] | viability [12] 107%

CN(C)[C@@H](CCOc1cccc2ccccc12)c1ccccc1
inactive: Potency [10]
active: Potency [1] 14.8 µM | Potency [17] 20.9 µM | Potency [2] 20.9 µM | Potency [14] 23.5 µM | Potency [4] 20.9 µM | Potency [6] 20.9 µM | Potency [8] 16.6 µM

CC(C)Oc1ccc2c(=O)c(-c3ccccc3)coc2c1
inactive: Potency [2] | Potency [3] | Potency [6] | Potency [8] | viability [12] 100% | Potency [13]
active: Potency [17] 18.7 µM | Potency [14] 13.2 µM | Potency [4] 14.8 µM

CNC[C@@H](O)[C@@H](O)[C@H](O)[C@H](O)CO
inactive: Potency [16] | Potency [9] | Potency [2] | Potency [10] | Potency [11] | Potency [4] | Potency [6] | Potency [8] | Potency [15] | Potency [13]
